Source: PubChem BioAssay AID588683 (Broad Institute, 2011)
Entries with a potency or affinity are not part of this list. Calls of active or inactive are those of the source. No rule for the calls is given here.

Target: Kelch-like ECH-associated protein 1 (Homo sapiens) + Nuclear factor erythroid 2-related factor 2 (Homo sapiens) (UniProt Q14145+Q16236)
Test: disruptors of Keap1 binding to Nrf2 peptide – biochemical, fluorescence polarization, cherry-picked samples, dose response (AID 588683);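 also: Kelch domain of Keap1 binding a fluorescein-labelled 9mer Nrf2 peptide; more negative means stronger inhibition of peptide binding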
Details: plate reader; series mostly up to 26 µM; activity change, negative = inhibition: at the top concentration

Chain of Kelch-like ECH-associated protein 1 (Homo sapiens) + Nuclear factor erythroid 2-related factor 2 (Homo sapiens) (Q14145 whole entry, looked up, the tested form may be a part): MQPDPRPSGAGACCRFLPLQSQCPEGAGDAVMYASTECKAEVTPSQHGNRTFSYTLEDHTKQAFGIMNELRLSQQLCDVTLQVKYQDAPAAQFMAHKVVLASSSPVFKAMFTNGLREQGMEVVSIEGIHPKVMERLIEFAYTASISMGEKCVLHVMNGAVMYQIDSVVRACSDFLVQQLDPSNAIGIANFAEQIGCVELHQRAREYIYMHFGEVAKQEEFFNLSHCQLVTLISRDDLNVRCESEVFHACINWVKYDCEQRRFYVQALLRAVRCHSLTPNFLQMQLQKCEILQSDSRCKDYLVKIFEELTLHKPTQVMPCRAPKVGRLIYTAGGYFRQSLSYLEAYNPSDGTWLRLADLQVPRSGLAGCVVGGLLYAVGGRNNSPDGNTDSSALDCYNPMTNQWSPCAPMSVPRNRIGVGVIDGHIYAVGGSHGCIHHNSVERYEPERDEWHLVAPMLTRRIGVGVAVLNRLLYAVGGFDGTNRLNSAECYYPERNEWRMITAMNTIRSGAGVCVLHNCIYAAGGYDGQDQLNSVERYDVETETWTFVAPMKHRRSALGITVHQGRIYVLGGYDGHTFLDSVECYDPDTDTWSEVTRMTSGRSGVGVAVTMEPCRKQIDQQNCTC
Chain of Kelch-like ECH-associated protein 1 (Homo sapiens) + Nuclear factor erythroid 2-related factor 2 (Homo sapiens) (Q16236 whole entry, looked up, the tested form may be a part): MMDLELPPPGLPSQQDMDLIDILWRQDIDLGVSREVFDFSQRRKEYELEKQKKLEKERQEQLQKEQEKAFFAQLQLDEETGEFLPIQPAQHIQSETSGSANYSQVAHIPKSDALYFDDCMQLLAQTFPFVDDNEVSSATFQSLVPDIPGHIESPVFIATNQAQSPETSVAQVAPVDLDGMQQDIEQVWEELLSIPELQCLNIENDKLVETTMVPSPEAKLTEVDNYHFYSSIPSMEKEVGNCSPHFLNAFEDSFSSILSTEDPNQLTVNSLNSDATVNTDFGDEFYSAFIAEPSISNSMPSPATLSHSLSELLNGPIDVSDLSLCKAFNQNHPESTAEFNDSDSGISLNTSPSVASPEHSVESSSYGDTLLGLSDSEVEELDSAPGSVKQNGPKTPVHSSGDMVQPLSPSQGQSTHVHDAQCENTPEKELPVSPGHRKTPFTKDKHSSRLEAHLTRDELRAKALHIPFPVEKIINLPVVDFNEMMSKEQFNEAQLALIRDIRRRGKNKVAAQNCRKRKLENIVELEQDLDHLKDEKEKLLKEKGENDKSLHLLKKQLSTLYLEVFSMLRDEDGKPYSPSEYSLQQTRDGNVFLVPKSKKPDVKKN

Activity change, negative = inhibition, inactive:
CCN(CC)c1ccc(C2Nc3cccc4cccc(c34)N2)cc1 10.9%
COc1cc2c3nnc(-c4ccc(F)cc4)c-3cn(Cc3ccccc3F)c2cc1OC 129%
CCOCCCn1c(=NC(=O)c2cccs2)c(C#N)cc2c(=O)n3ccccc3nc21 -14.5%
Oc1[nH]c2ccccc2c1N=Nc1ccccc1F 396%
COc1ccc(/C=N/N=C2/CC(C)(C)Cc3n[nH]c(=O)cc32)cc1 -23.3%
O=C(NNc1ncnc2sccc12)c1ccc(Cl)cc1 6.87%
Clc1ccc(-c2noc(CN3CCOCC3)n2)cc1 -5.41%
COc1cc(/C=C/CN2CCN(CCC(C)C)C(CCO)C2)ccc1O (stereo not drawn) -10.6%
CCCC(=O)Nc1ccc(C(=O)NCCCn2ccnc2)cc1 9.53%
O=C1/C(=C/C=C/c2ccco2)SC(=S)N1NS(=O)(=O)c1ccccc1 -4.92%
CCn1nnnc1SCC(=O)N(C)C1CCS(=O)(=O)C1 (stereo not drawn) -6.23%
CCCCNC(=S)Nc1ccc(OC)nc1 -10.8%
Cc1ccccc1NC(=O)c1sc(NC(=O)C2CC2)nc1C -1.61%
COCCCn1c(=NC(=O)c2ccccc2)c(C#N)cc2c(=O)n3cccc(C)c3nc21 2.49%
Nc1c(C(=O)Nc2ccccc2F)sc2nc(Cc3ccccc3)cc(C(F)(F)F)c12 28%
C/C(=N/Nc1ccccc1C(=O)O)c1cccs1 -6.44%
COc1cccc(NC(=O)CN(C)CC(=O)NCc2ccco2)c1 -0.293%
COc1ccc(/C=c2\s/c(=C(/C#N)C(=O)NCc3ccco3)n(-c3ccccc3)c2=O)cc1 5.04%
CC1(C)CC(=O)C2=C(C1)OC1=C(C2)C(=O)CC(C)(C)C1 -5.94%
COCCCNc1nc(N)c([N+](=O)[O-])c(Nc2cc(OC)ccc2OC)n1 0.954%
CC(=O)Nc1ccc(NS(=O)(=O)c2ccc3c(c2)oc(=O)n3C)cc1 -3.36%
O=C(COC(=O)/C=C/c1cccc(Cl)c1)NC1CC1 10.7%
CS(=O)(=O)N1CCCC(C(=O)Nc2ccc(F)c(F)c2)C1 (stereo not drawn) 2.9%
CCC(CNc1cc(OC)cc2cccnc12)NC1CCCCC1 (stereo not drawn) -15.9%
O=C(CSC1=NNC(c2ccccn2)S1)Nc1cccc(Cl)c1 (stereo not drawn) -5.02%
Cc1cccc(NC(=O)CCN2CCCCC2)c1 0.772%
O=C(NCc1cccc(F)c1)c1cccc2c1C(=O)c1ccc(N3CCCC3)cc1S2(=O)=O 10.5%
O=C1NC(=O)/C(=C/c2ccccc2Cl)N1 -4.79%
COc1cc2c3nnc(-c4ccc(F)cc4)c-3cn(Cc3ccc(C)cc3)c2cc1OC 207%
CCC(=O)c1cn(CC(=O)Nc2ccc(OC)cc2)c2ccccc12 2.85%
CCN1CC=C2C(C#N)=C(N)C(C#N)(C#N)C(CCc3ccccc3)C2C1 (stereo not drawn) 5.09%
Cc1ccc(NC(=O)CN2C(=O)NC3(CCCCCC3)C2=O)cc1Cl 3.73%
NC(=O)C1CCN(C2=C(Cl)C(=O)c3ccccc3C2=O)CC1 -5.27%
O=[N+]([O-])c1cncc([N+](=O)[O-])c1Nc1cccc(O)c1 -4.53%
CCOC(=O)c1ccc2ncc(C(=O)OCC)c(NCCN(C)C)c2c1 -6.02%
Nc1cccc2cc(S(=O)(=O)O)ccc12 -6.55%
O=C(CCc1ccccc1)NNc1ccc(F)cc1 2.16%
Fc1ccc(C2=CC(c3ccco3)n3ncnc3N2)cc1 (stereo not drawn) -8.23%
